The values below come from PubChem BioAssay (NCI).

This is part of a sample that, as a whole, favours compounds with a hit. Of some 83,000 tested, about 20% had one in any assay.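 Step 1: grow cells in 96-well plates. Step 2: add test compound at a single concentration. Step 3: incubate 48 h. Step 4: record percent growth.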 Active and inactive are the calls of the source. How the source made its calls: active means growth percent below 10; inactive means the rest.

The subject of this experiment is NCI-H23 lung. The experiment is described as follows: NCI-60 one-dose screen, 48 h (100 = growth as untreated, 0 = no growth, -100 = all killed). Conditions: 10 µM unless noted.
Turning to `C=C1C(=O)O[C@H]2[C@H]1CC/C(COC(=O)NCc1ccc(Cn3c(=O)sn(CCCC)c3=O)cc1)=C\CC[C@@]1(C)O[C@@H]21`, the growth was 80.8% (inactive). The value for `O=C(Nc1ncc(Cc2ccccc2)s1)c1cc(-c2ccccc2)nc2ccccc12` was 89.3% (inactive); that for `CC(=O)Oc1ccccc1C(=O)N(Cc1ccc2c(Cl)cc(Cl)c(O)c2n1)c1ccccc1` was 50.3% (inactive); that for `O=C(Nc1ccccc1)Nc1ccccc1CNc1nc(Nc2ccc(OCCN3CCCC3)cc2)ncc1Cl` was 68.1% (inactive). The value for `C#Cc1ccc(NC(=O)Cc2ccc(/C=C/C(=O)c3nccn3C)cc2)cc1` was 40.4% (inactive); that for `O=C(O)c1nn(-c2ccc(Cl)cc2)nc1N1CCCC1` was 91% (inactive). Then `CCc1ccc(Cc2cnc(NC(=O)c3cc(C)oc3C)s2)cc1`, with 52.8% (inactive).

As to `O=C(NCCN1CCOCC1)c1cncnc1Nc1ccc2c(ccn2Cc2ccccn2)c1`, the growth is 102% (inactive). Then `CC/C(=C(/c1ccc(Cl)cc1)c1ccc(OCCN2CCCCCC2)cc1)c1ccccc1`, with 77.5% (inactive).

Take `CC(=O)OCC(=O)O[C@@H]1C[C@]2(C(C)C)O[C@@]1(C)[C@@H]1CC[C@@H](C)[C@H]1[C@@H]2OC(=O)/C=C/c1ccccc1`: the growth is 89.7% (inactive). The value for `COc1ccc(C(=O)/C=C/c2ccc(C)cc2)cc1S(N)(=O)=O` was 77.4% (inactive). For the compound `Cc1ccc(Nc2oc(-c3ccccc3)nc2[P+](c2ccccc2)(c2ccccc2)c2ccccc2)cc1`, the growth is -51.8% (active). Turning to `COc1ccc(N/N=C/c2ccc3c(c2)Sc2ccccc2N3C)cc1`, the growth was 76.8% (inactive).
